Here are results for 23 molecules from PubChem BioAssay (NCATS).

For one experiment, the system named is CRL-7250. The experiment is described as follows: Cytotoxic Profiling of Annotated Libraries Using Quantitative High-Throughput Screening (AID 1296008). Also: potency is read from the fitted curve at half-maximal effect. As to max response: % is scaled to controls: 0 for no effect and ±100 for the full control effect. The conditions noted are these: Five cell lines viability, CellTiter-Glo ATP luminescence, 48-72 h; max response: stronger effect = lower value. The method in brief: (§1)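 Compounds were pin-transferred onto cells and incubated 48 or 72 hr at 37 degree Celsius, 95% humidity. CellTiter-Glo was added, plates sat 10 min at room temperature, then ATP-coupled luminescence was imaged as the viability read-out.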
Background: Cellular ATP, detected with luciferase, serves as a proxy for viable cell number.

For experiment [1], the system named is HaCat. The experiment is described as above. To be noted: Five cell lines viability, CellTiter-Glo ATP luminescence, 48-72 h; max response: stronger effect = lower value. A digest of the protocol: as §1
The subject of the next experiment is KB-3-1. Described as above. To be noted: Five cell lines viability, CellTiter-Glo ATP luminescence, 48-72 h; max response: stronger effect = lower value. The method in brief: as §1
In the next experiment the test system is NIH3T3. The description is as above. The conditions noted are these: Five cell lines viability, CellTiter-Glo ATP luminescence, 48-72 h; max response: stronger effect = lower value. The method in brief:
as §1

Experiment [2] deals with HACAT. The experiment can be described thus: qHTS assay to identify novel small-molecules to repurpose for Merkel cell carcinoma treatment (AID 1296009). The conditions noted are these: MCC and control cell lines, CellTiter-Glo viability, 72 h. The method in brief: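 Viability readout: ATP luminescence (CellTiter-Glo) after 72 hr drug exposure at 37 degree celsius. Dose-response format was 8 points for NPC and 11 points for MIPE; data normalized to in-plate controls.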
(In qHTS, concentration-response curves come from the screen itself.)

The subject of another experiment is TAB109. The experiment can be described thus: qHTS profiling for inhibitors of Plasmodium falciparum proliferation (AID 504749).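 Also: 0% = DMSO vehicle and full inhibition = artemisinin control.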 To be noted: P. falciparum in erythrocytes, SYBR Green DNA, 72 h; series mostly up to 28.7 µM. The method in brief: (§2)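 Quantitative HTS: compounds pinned into medium, infected erythrocytes added (0.3% parasitemia, 2.5% hematocrit), 72 h culture at 37 C under 5% CO2. Saponin/Triton lysis with SYBR Green I, overnight RT, then fluorescence read.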

Another experiment deals with TAB113. The description is as above. The conditions noted are these: P. falciparum in erythrocytes, SYBR Green DNA, 72 h; series mostly up to 28.7 µM. The method in brief:
as §2

For a further experiment, the system named is TAB165. The experiment is described as above. To be noted: P. falciparum in erythrocytes, SYBR Green DNA, 72 h; series mostly up to 28.7 µM. A digest of the protocol:
as §2

For another experiment, the system named is W2. The description is as above. The conditions noted are these: P. falciparum in erythrocytes, SYBR Green DNA, 72 h; series mostly up to 28.7 µM. A digest of the protocol: as §2
Where [3] appears, read: at 44.8 µM (top of the series) unless noted.

Several values for one entry are separate records, joined by “and”; a condition that tells them apart may be missing. Equal entries are not always repeated. Inconclusive results are not listed. A number with no mark means an inactive call. Activity calls are given as the source filed them. Calls follow the shape of the dose curve; as a rule, active = well fitted inhibition curve with a large enough effect; inconclusive = small, poorly fitted or top-dose-only effect; inactive = flat fitted curve, though single readings scatter.
Also: nearly all actives have a fitted effect of over 60% in size.

In the case of `C=CC(=O)Nc1cccc(Sc2nc(Nc3ccc(N4CCN(C)CC4)cc3)ncc2Cl)c1`, the Potency in the experiment with CRL-7250 is 33.2 µM (active); in the experiment with HaCat [1], 5.8 µM (active).
Consider `C#C[C@]1(O)CC[C@H]2[C@H]3CCc4cc(OC)ccc4[C@H]3CC[C@@]21C`, for which the max response with CRL-7250 was -5.04%; in the experiment with HaCat [1], 0.906%; with KB-3-1, -15.5%; in the experiment on NIH3T3, 2.86%.
For the molecule `CN1[C@H]2CC[C@H]1CC(OC(=O)c1c[nH]c3ccccc13)C2` (stereo not given in full), the max response with CRL-7250 was -1.18%; with KB-3-1 it was 6.19%. In addition, the result in the experiment on HaCat [1], with NIH3T3 and in the experiment with HACAT [2] (setting [3]) was inactive.
`O=C(NCCCCN1CCOCC1)c1cc2ccccc2o1`: the values for the max response with CRL-7250 and in the experiment with NIH3T3 were -1.43% and 3.06%, respectively. The call with HaCat [1], in the experiment on KB-3-1 and in the experiment on HACAT [2] (setting [3]) was inactive.
In the case of `O=C1NC(=O)C(c2cnc3ccccn23)=C1c1cn2c3c(cccc13)CN(C(=O)N1CCOCC1)CC2`, in the experiment with CRL-7250, the Potency is 0.0166 µM (active). Further, the max response with HaCat [1] is -40.4%; in the experiment on NIH3T3 it was -24.9%.
For the molecule `COc1cc([C@H]2Oc3cc([C@H]4Oc5cc(O)cc(O)c5C(=O)[C@H]4O)ccc3O[C@H]2CO)ccc1O`, the molecule was called inactive in the experiment with CRL-7250, in the experiment on HaCat [1] and in the experiment with HACAT [2] (setting [3]). Also, the max response in the experiment with KB-3-1 is -0.459%; in the experiment with NIH3T3, 0.0248%.
Consider `Cc1c(-c2cccc3c(CCCOc4cccc5ccccc45)c(C(=O)O)n(Cc4cccnc4)c23)c(COc2ccc(N3CCN([S+](=O)([O-])N(C)C)CC3)cc2)nn1C`, for which the max response in the experiment on CRL-7250 was -2.89%; in the experiment on HaCat [1] it was -5.9%; in the experiment on NIH3T3, -4.88%.
For `O=C(Nc1ccccc1)Nc1ccc(-c2ccc(C(=O)[C@H]3CCC[C@H]3C(=O)O)cc2)cc1`, the outcome in the experiment with CRL-7250, in the experiment on HaCat [1] and in the experiment on HACAT [2] (setting [3]) was inactive. In addition, the max response was 9.29% in the experiment on KB-3-1 and 3.03% in the experiment with NIH3T3.
On to `O=C1C(c2c(O)[nH]c3ccccc23)=Nc2ccccc21`, for which the call in the experiment with CRL-7250, in the experiment with HaCat [1], with KB-3-1, in the experiment with NIH3T3, in the experiment on HACAT [2] (at 17.4 µM (top of the series)) and with HACAT [2] (at 44.8 µM (top of the series)) was inactive. Further, the max response in the experiment with NIH3T3 is 2.3%.
On to `CCC[C@H](N[C@@H](C)C(=O)N1[C@@H]2CCCC[C@H]2C[C@H]1C(=O)O)C(=O)OCC`, for which the max response is 2.7% in the experiment on CRL-7250, -1.21% in the experiment with KB-3-1 and -10.8% with NIH3T3. The molecule was called inactive with HaCat [1] and with HACAT [2] (setting [3]).
Regarding `CCCCC(C)(C)[C@H](O)C=C[C@H]1[C@H](O)CC(=O)[C@H]1CC=CCCCC(=O)O`, the max response in the experiment with CRL-7250 is -10.4%. Moreover, the molecule was classed as inactive with HaCat [1], in the experiment with KB-3-1 and in the experiment on HACAT [2] (setting [3]).
Consider `N#CC(c1ccnc(NCCc2cccnc2)n1)c1nc2ccccc2s1` (stereo not given), for which the max response was -3.29% in the experiment with CRL-7250, 8.21% in the experiment on KB-3-1 and -3.33% in the experiment on NIH3T3. Further, the result with HaCat [1] and in the experiment on HACAT [2] (setting [3]) was inactive.
Turning to `O=[N+]([O-])c1ccc(Nc2ccccc2-c2ccccc2)c2nonc12`, the figures for the max response in the experiment with CRL-7250, in the experiment on KB-3-1 and in the experiment on NIH3T3 were -7.85%, -18.3% and -25.2%, respectively. For the same molecule, the molecule was called inactive in the experiment with HaCat [1] and in the experiment on HACAT [2] (setting [3]).
`c1ccc(-c2oc3ncnc(NC[C@@H]4CCCO4)c3c2-c2ccccc2)cc1`: the max response in the experiment with CRL-7250 is -6.45%; with HaCat [1], -3.81%. In the experiment with NIH3T3, the Potency was 14.6 µM (active).
As to `CCCCN(CCCC)CC(O)c1cc(Cl)cc2c1-c1ccc(Cl)cc1C2=Cc1ccc(Cl)cc1` (stereo not given), the values for the max response in the experiment on CRL-7250 and with KB-3-1 were -1.5% and 3.8%, respectively. Further, the molecule was called inactive in the experiment with HaCat [1], with NIH3T3 and in the experiment with HACAT [2] (setting [3]).
On to `CCCCC(C=O)NC(=O)C(CC(C)C)NC(=O)OCc1ccccc1` (stereo not given), for which the max response was -8.38% in the experiment with CRL-7250, -12% in the experiment with KB-3-1 and -21.8% with NIH3T3. Further, the outcome in the experiment on HaCat [1] and in the experiment with HACAT [2] (setting [3]) was inactive.
Turning to `CN(C)c1ccccc1CN1CCCN(Cc2ccccc2N(C)C)C1c1ccncc1`, the molecule was classed as inactive in the experiment with CRL-7250, in the experiment on HaCat [1], in the experiment on KB-3-1 and in the experiment with HACAT [2] (setting [3]). Moreover, the max response with NIH3T3 is -1.17%.
`CC=C1C2C=C(C)CC1(N)c1ccc(=O)[nH]c1C2` (stereo not given): the max response is 3.51% in the experiment with CRL-7250, 3.2% with KB-3-1 and -12.9% in the experiment on NIH3T3. Besides, the molecule was called inactive with HaCat [1] and with HACAT [2] (setting [3]).
Take `C=C1c2cccc(O)c2C(O)=C2C(=O)[C@@]3(O)C(O)=C(C(N)=O)C(=O)[C@@H](N(C)C)[C@@H]3[C@@H](O)[C@H]12`: the Potency result in the experiment on TAB109 and with TAB113 was “inactive” each time. Moreover, the figures for the max response in the experiment on CRL-7250, in the experiment on KB-3-1 and in the experiment on NIH3T3 were -8.75%, 1.29% and -2.7%, respectively. Besides, the molecule was called inactive with HaCat [1] and with HACAT [2] (setting [3]).
For `CN(C)CCOc1cc(-c2cn[nH]c2)ccc1NC(=O)C1COc2ccccc2O1` (stereo not given), the molecule was classed as inactive with CRL-7250, in the experiment with HaCat [1] and in the experiment on HACAT [2] (setting [3]). Further, the max response in the experiment with KB-3-1 was -7.59% and -3.43%; with NIH3T3, -6.62%.
Take `C[C@@H](NC(=O)c1ncnc(N)c1Cl)c1ncc(C(=O)Nc2cc(C(F)(F)F)c(Cl)cn2)s1`: the max response was -9.83% in the experiment on CRL-7250; -5.83% and 1.58% in the experiment with NIH3T3. The result in the experiment on HaCat [1], in the experiment on KB-3-1 and in the experiment with HACAT [2] (setting [3]) was inactive.
Consider `CN1CC(=O)N2C(Cc3c([nH]c4ccccc34)[C@H]2c2ccc3c(c2)OCO3)C1=O` (stereo not given in full), for which the Potency entry with TAB109, in the experiment on TAB113, in the experiment with TAB165 and in the experiment with W2 was “inactive” throughout. Moreover, the max response in the experiment with CRL-7250 was -5.59%; in the experiment on HaCat [1], 4.52%; in the experiment with KB-3-1, -12.7%.
`N#CC(=C1Nc2ccccc2S1)c1ccnc(OCc2ccc(CN3CCOCC3)cc2)n1`: the max response is 4.11% in the experiment with CRL-7250, -1.84% in the experiment on KB-3-1 and -8.13% in the experiment on NIH3T3. Further, the outcome in the experiment with HaCat [1] and with HACAT [2] (setting [3]) was “inactive; activator” in each case.
